# Results as given in PubChem BioAssay (EPA / NIEHS).
# Results filed as inconclusive are left out. Some structures have more than one record in an assay (separate samples or runs), and their calls can disagree. Active and inactive are the calls of the source. How the source made its calls: active means hit-call score of the fitted dose curve at least 0.9, where 1 is the maximum; inconclusive means response in the unintended direction; inactive means score below 0.9.
# Molecular target: human Retinoid X Receptor beta (RXRb), RXRB (gene 6257) (UniProt P28702)
# Sequence (P28702 whole entry, looked up): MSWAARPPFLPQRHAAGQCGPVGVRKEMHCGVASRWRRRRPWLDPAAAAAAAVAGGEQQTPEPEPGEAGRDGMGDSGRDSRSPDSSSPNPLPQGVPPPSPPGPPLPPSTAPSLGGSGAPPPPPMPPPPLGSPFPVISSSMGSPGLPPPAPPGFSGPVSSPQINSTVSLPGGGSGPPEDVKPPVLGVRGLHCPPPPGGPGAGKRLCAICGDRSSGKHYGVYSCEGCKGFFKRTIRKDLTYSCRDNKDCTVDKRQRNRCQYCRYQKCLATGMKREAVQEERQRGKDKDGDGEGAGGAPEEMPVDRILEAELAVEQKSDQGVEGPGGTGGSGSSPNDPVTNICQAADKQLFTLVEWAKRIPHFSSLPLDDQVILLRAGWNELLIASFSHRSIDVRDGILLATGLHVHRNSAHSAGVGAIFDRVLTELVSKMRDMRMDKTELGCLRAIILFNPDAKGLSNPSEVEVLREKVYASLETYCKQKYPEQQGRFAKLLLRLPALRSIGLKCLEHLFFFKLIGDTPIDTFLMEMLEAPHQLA
# Assay: ATG_RXRb_TRANS: Attagene TRANS-FACTORIAL HepG2 Assay for human Retinoid X Receptor beta (RXRb) (AID 2283013)
# Protocol: ATG_TRANS is a cell-based, multiplexed-readout assay that uses HepG2, a human liver cell line, with measurements taken at 24 hours after chemical dosing in a 24-well plate.ATG_RXRb_TRANS is one of 30 assay component(s) measured or calculated from the ATG_TRANS assay. It is designed to make measurements of mRNA induction, a form of inducible reporter, as detected with fluorescence intensity signals by Reverse transcription polymerase chain reaction (RT-PCR) and Capillary electrophoresis technology.Data from the assay component ATG_RXRb_TRANS was analyzed into 1 assay endpoint. This assay endpoint, ATG_RXRb_TRANS, was analyzed in the positive analysis fitting direction relative to DMSO as the negative control and baseline of activity. Using a type of inducible reporter, measures of mRNA for gain-of-signal activity can be used to understand the reporter gene at the transcription factor-level as they relate to the gene RXRB. Furthermore, this assay endpoint can be referred to as a primary readout, because this assay has produced multiple assay endpoints where this one serves a reporter gene function. To generalize the intended target to other relatable targets, this assay endpoint is annotated to the nuclear receptor intended target family, where the subfamily is non-steroidal.
# Human liver HepG2 cells are transiently transfected with multiple reporter transcription units (MRTUs) in 6-well plates using FuGene 6 reagent (Roche; 3 ml FuGene/1 mg DNA). The MRTU constructs are regulated by a cis-regulating element (promoter). […] A major difference between the CIS and TRANS system is that in CIS activities of endogenous TFs are measured, whereas the TRANS assay evaluates changes in activities of exogenous, chimeric NR-Gal4 proteins. […] At the end of 24 hour incubation, total RNA was isolated using TriZol reagent (Invitrogen). The isolated RNA is then reverse-transcribed using oligo(dT) primer and Mo-MLV reverse transcriptase (Invitrogen) with DNAse I (Ambion) treatment for 30 min. The one-tenth of the produced cDNA was amplified by PCR using Taq DNA polymerase (Invitrogen) and two reporter sequence-specific primers. The PCR products were fluorescently labeled by primer extension with 6-arboxyfluorescein (6-FAM) 5'-labeled reporter sequence-specific primer (2 min at 95 C, 20 s at 68 C and 10 min at 72 C) and these products were digested with 5U of HpaI (New England Biolabs) for 2h at 37 C. The fragments were purified using Qiaquick PCR columns (Qiagen), analyzed on an ABI 3130xL genetic analyzer (Applied Biosystems) with peak positions identified by using a set of X-rhodamine (ROX)-labeled MapMarker1000 molecular weight standards (BioVentures). The raw capillary electrophoresis data was processed using Attagraph software (Attagene).
Structure (SMILES),AC50,outcome
CCOC(=O)CCN(SN(C)C(=O)Oc1cccc2c1OC(C)(C)C2)C(C)C,37.8 µM (active),–
CC(=O)CN(CC(C)=O)N=O,–,inactive
Nc1nc(=S)[nH][nH]1,164 µM (active),–
CCOP(=S)(OCC)OP(=S)(OCC)OCC,50.2 µM (active),–
N#Cc1ccccc1Cl,–,inactive
Cc1cc(Cl)ccc1O,100 µM (active),–
OC(Cc1ccccc1Cl)(Cn1cncn1)C1(Cl)CC1 (stereo unspecified),–,inactive
Clc1cccc(Cl)c1Cl,–,inactive
COP(=S)(OC)Oc1cc(Cl)c(I)cc1Cl,38.6 µM (active),–
C1CCC(C2CCCCC2)CC1,66.1 µM (active),–
C=CCN=C=S,–,inactive
O=[N+]([O-])c1cc([As](=O)(O)O)ccc1O,–,inactive
C=C(C)C(=O)OCCCCOC(=O)C(=C)C,–,inactive
O=[N+]([O-])c1ccc(Nc2ccccc2)cc1,12.1 µM (active),–
BrCCCCBr,–,inactive
O=c1nc(O)n(Cl)c(=O)n1Cl,–,inactive
Oc1cccc(-c2ccccc2)c1,36.6 µM (active),–
CN(CCCC(O)c1cccnc1)N=O (stereo unspecified),–,inactive
C#CCO,–,inactive
c1csc(-c2ccc(-c3cccs3)s2)c1,–,inactive

Structure (SMILES),AC50,outcome
c1ccc2sc(SNC3CCCCC3)nc2c1,–,inactive
CN(N=O)c1ccc([N+](=O)[O-])cc1,–,inactive
c1ccc2c(c1)Oc1ccccc1O2,–,inactive
CC1CC(=O)O1 (stereo unspecified),–,inactive
CCOC(=O)OC1=C(c2cc(C)ccc2C)C(=O)NC12CCC(OC)CC2 (stereo unspecified),–,inactive
CC(C)C(C)(N)C#N (stereo unspecified),–,inactive
O=C1c2ccccc2C(=O)C1C(=O)C(c1ccccc1)c1ccc(Cl)cc1 (stereo unspecified),–,inactive
Cc1cc(-c2cc(C)c(N)c(C)c2)cc(C)c1N,25.4 µM (active),–
OCCN(CCO)CCO,–,inactive
Brc1ccc(Oc2c(Br)cc(Br)cc2Br)c(Br)c1,–,inactive
C=CCc1ccccc1O,–,inactive
CCCCCCCCCCCCc1cccc(S(=O)(=O)O)c1,30 µM (active),–
ClCCN1CCOCC1,–,inactive
COC(F)(C(F)(F)C(F)(F)F)C(F)(C(F)(F)F)C(F)(F)F (stereo unspecified),–,inactive
CCCCN(CCCC)C(=S)[S-].CCCCN(CCCC)C(=S)[S-].[Ni+2],–,inactive
CCCCC(CC)COC(=O)Cl (stereo unspecified),–,inactive
CC(=Cc1ccccc1)[N+](=O)[O-],17.3 µM (active),–
Clc1cccc(Cl)c1,–,inactive
CCC[N+](CCC)(CCC)CCC,–,inactive
O=C(O)CC(O)(CC(=O)O)C(=O)O,1.11 µM (active),inactive
